In PubChem BioAssay (NCATS):
Results filed as inconclusive are left out. Unmarked numbers belong to inactive results. Active and inactive are the calls of the source. Calls come from the whole dose curve.

Assay: Cytotoxicity counterscreen for inhibitors of SARS-CoV-2 cell entry (AID 1645845); note: nearly all actives have a fitted effect of over 50% in size
Conditions: cell viability (SARS-CoV-2 entry assay cells); series mostly up to 57.1 µM; activity change, negative = cytotoxicity: at the top concentration
Procedure, shortened: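 HEK293-ACE2 cells (Expi293F stably expressing human ACE2) seeded overnight, then compound for 1 h plus 48 h at 37C. Viability as ATP content by luminescence; normalized to wells with cells and media-only wells.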
% is set by controls: 0 for no effect and ±100 for the full control effect; potency is the fitted concentration of half-maximal effect.

Structure (SMILES) | Potency | activity change, negative = cytotoxicity [%] | outcome
CCN(CC)CCNc1ccc(C)c2sc3ccccc3c(=O)c12 | 28.2 µM (active) |  | 
CN1C(=O)c2sccc2N(C)c2nc(Nc3ccc(S(N)(=O)=O)cc3)ncc21 |  | -18.7 | 
O=C(NOCCO)c1cc(CN2OCCCC2=O)c(F)c(F)c1Nc1ccc(I)cc1F |  | -9.84 | 
C1=C/COCc2cc(ccc2OCCN2CCCC2)Nc2nccc(n2)-c2cccc(c2)COC/1 | 7.08 µM (active) |  | 
COc1cc(=C2C=c3ccccc3=N2)[nH]/c1=C/c1[nH]c(C)cc1C | 10 µM (active) |  | 
CCOc1cc(C(C)(C)C)ccc1C1=N[C@@](C)(c2ccc(Cl)cc2)[C@@](C)(c2ccc(Cl)cc2)N1C(=O)N1CCN(CC(=O)N2CCOCC2)CC1 |  |  | inactive [at 37.9 µM]
CN(C)N(C)C(=O)[C@@]1(Cc2ccccc2)CCCN(C(=O)[C@@H](Cc2c[nH]c3ccccc23)NC(=O)C(C)(C)N)C1 |  |  | inactive
Nc1cc(C(F)(F)F)c(-c2nc(N3CCOCC3)nc(N3CCOCC3)n2)cn1 | 10 µM (active) |  | 
CO[C@H]1/C=C/O[C@@]2(C)Oc3c(C)c(O)c4c(O)c(c5c(nc6cc(C)ccn65)c4c3C2=O)NC(=O)/C(C)=C\C=C\[C@H](C)[C@H](O)[C@@H](C)[C@@H](O)[C@@H](C)[C@H](OC(C)=O)[C@@H]1C |  | -8.31 | 
C[C@H](Nc1ncnc2nc[nH]c12)c1cc2cccc(Cl)c2c(=O)n1-c1ccccc1 |  | 2.56 | 
C=C1C(=O)O[C@H]2C[C@H](C)C(/C=C/C(C)=O)=CC[C@H]12 | 31.6 µM (active) |  | 
Cn1cc(/C=C/C(=O)c2cccc(F)c2)cc1/C=C/C(=O)NO |  |  | inactive
O=C(O)CNC(=O)c1nc(Cl)c2ccccc2c1O |  |  | inactive
Cc1c(NC(=O)OCC2COCCN2)cn2ncnc(Nc3ccc4c(cnn4Cc4cccc(F)c4)c3)c12 (stereo not given) |  | -19.4 | 
COCCOC(=O)N1CCN(S(=O)(=O)c2cc(F)c(Oc3ccc(Cl)cc3)c(F)c2)C(C(=O)NO)C1 (stereo not given) | 31.6 µM (active) |  | 
CCC[C@H](NC(=O)/C(C#N)=C/c1cccc(Br)n1)c1ccccc1 | 20 µM (active) |  | 
C=CCNC1=C2C[C@@H](C)C[C@H](OC)[C@H](O)[C@@H](C)/C=C(\C)[C@H](OC(N)=O)[C@@H](OC)/C=C\C=C(/C)C(=O)NC(=CC1=O)C2=O | 25.1 µM (active) |  | 
CNS(=O)(=O)c1ccc2c(c1)/C(=C/c1[nH]c3c(c1CCCN1CCN(C)CC1)CCCC3)C(=O)N2 |  |  | inactive
Nc1nc2cc(-c3ccc4ncc(C(=O)N5CCOCC5)n4c3)ccc2o1 |  | -11.9 | 
CC[C@@H](Oc1cccc(CN(CCCOc2ccc(OC)cc2)c2nc3ccccc3o2)c1)C(=O)O |  |  | inactive
C[C@H](NC(=O)CCC(F)(F)F)C(=O)N[C@@H]1C(=O)N(CCO)c2ncccc2-c2ccccc21 |  |  | inactive
O=C(NO)C1(CS(=O)(=O)c2ccc(Oc3ccc(Cl)cc3)cc2)CCOCC1 |  | -17.4 | 
CN[C@@H](C)C(=O)N[C@H](C(=O)N1CCC[C@H]1C(=O)Nc1snnc1-c1ccccc1)C1CCCCC1 |  | -16 | 
CNC(=O)[C@@H](NC(=O)[C@H](CC(C)C)[C@H](O)C(=O)NO)C(C)(C)C |  |  | inactive
CCC(C)CNCC(=O)N1CCc2sccc2C1c1cccc(C)n1 (stereo not given) |  | 0.183 | 
